High-throughput results (PubChem)
Wee1 stabilizer = human Wee1 degradation inhibition, primary screen | P30291 | HeLa Luc-Wee1K328M stability, luciferase luminescence; 100% = proteasome inhibitor MG132 effect | reporter increase, % at 5 µM | actives 1.2% (n = 220,000);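 active = activation above the mean of all tested compounds plus 3 SD, set per screening run, cut at about 8.8% in these data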;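 also: cells exposed to compound for 20 h before luminescence read; 0% = DMSO alone and 100% = MG132 at 30 µM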
Target sequence (P30291 whole entry K328M): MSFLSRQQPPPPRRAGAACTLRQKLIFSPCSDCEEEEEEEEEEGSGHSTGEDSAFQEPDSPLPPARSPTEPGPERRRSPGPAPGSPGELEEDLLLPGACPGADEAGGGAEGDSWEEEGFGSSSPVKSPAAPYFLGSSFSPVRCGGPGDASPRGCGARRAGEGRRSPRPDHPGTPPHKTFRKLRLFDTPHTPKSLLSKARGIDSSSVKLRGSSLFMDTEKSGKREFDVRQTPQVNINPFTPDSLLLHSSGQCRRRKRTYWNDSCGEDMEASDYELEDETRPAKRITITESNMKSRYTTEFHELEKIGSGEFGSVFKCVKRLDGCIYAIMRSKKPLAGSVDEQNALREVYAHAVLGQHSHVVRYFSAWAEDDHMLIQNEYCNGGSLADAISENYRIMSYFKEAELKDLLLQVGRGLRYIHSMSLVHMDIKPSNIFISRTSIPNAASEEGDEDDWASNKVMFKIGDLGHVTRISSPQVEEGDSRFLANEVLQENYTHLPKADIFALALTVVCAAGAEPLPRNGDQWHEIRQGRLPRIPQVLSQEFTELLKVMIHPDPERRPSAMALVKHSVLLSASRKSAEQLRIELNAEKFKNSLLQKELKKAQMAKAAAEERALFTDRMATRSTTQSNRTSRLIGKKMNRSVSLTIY
p97 inhibitor = blocks human p97 ATPase activity | P55072 | recombinant p97 ATPase, Kinase-Glo ATP luminescence, 3 h | inhibition, % at 8 µM | actives 0.42% (n = 220,000) | AID 1481; in the data active = inhibition above about 15%;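 also: 0% = DMSO vehicle and 100% = wells lacking enzyme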
HSV augment = increases HSV replication in cells. HSV replication augmentation in cells, fold increase. maximum fold increase. actives 0.005% (n = 220,000). AID 1956; in the data active = maximum fold increase above about 1.5; tested in PC3 cells
Redox H2O2 prof = compounds producing H2O2 with reducing agent – biochemical, NIH compound library profiling, artefact control for MLSCN library redox annotation, primary screen | DTT-dependent redox cycling H2O2, phenol red/HRP absorbance; 100% = 100 µM peroxide control, 0% = buffer | actives 0.03% (n = 200,000) | AID 878 | activation, % at 10 µM;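 active = activation of at least 50% relative to the plate's high and low controls in the primary single-dose screen; inactive = activation below 50%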;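 also: compound incubated with DTT at 0.8 mM final as the reducing agent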
Hsp70 activator = transcriptional activators of Hsp70; HeLa Hsp70 promoter luciferase reporter, luminescence; scaled: vehicle 0, proteasome-inhibitor control 100%; activation, % at 10 µM; actives 0.04% (n = 200,000); AID 1203;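 active = activation above the mean across all tested compounds plus 3 SD, cutoff set per campaign, cut at about 5.5% in these data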;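 also: 100% = MG132 at 30 µM as the positive control and 0% = DMSO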
p97 inh conf = confirmation of human p97 ATPase inhibitors; AID 1517; shares compounds with p97 inhibitor; inhibition, % at 8 µM; recombinant p97 ATPase, Kinase-Glo ATP luminescence; actives 44% (n = 760);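 active = percent inhibition of p97 ATPase above a set limit, the primary screen's mean plus 3 SD, cut at about 15% in these data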;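 also: 0% = DMSO wells and 100% = wells lacking p97 protein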
* = called active by the depositor; i = inactive; . = no result given. An excerpt weighted towards active compounds, which were near 1.6% of everything screened.

SMILES	Wee1 stabilizer	p97 inhibitor	HSV augment	Redox H2O2 prof	Hsp70 activator	p97 inh conf
CCOC(=O)N/N=C\C=C\c1ccc2c(c1)OCO2	5.9	2.3	i	-0.5	-0.1	.
CN(C)CCCN(Cc1ccccc1)C(=S)Nc1ccc(F)c(Cl)c1	1.5	-0.4	i	-0.1	-0.2	.
O=c1cc(CCl)[nH]c2nc3ccccc3n12	3.8	38.3*	i	.	.	38.2*
COc1ccc(CC(=O)Nc2ccccc2Oc2ccccc2)cc1	2.2	0.1	i	-0.6	-0.2	.
CC(=O)OCC(=O)C1=CCC2C3CCC4=CC(=O)C=CC4(C)C3(F)C(OC(C)=O)CC12C (configuration not stated)	1.2	14.8*	i	9.2	-0.3	7.0
Cc1c(NC(=O)CC2CC(C)OC2=O)c(=O)n(-c2ccccc2)n1C (configuration not stated)	-1.3	-0.5	i	0.2	-0.1	.
Clc1ccccc1C1CC(c2ccccc2)=Nc2ccccc2N1 (configuration not stated)	0.1	14.9*	i	.	.	6.5
CCOC(=O)C1Cc2ccccc2CN1 (configuration not stated)	-2.4	15.3*	i	1.4	0.0	6.0
Cc1ccc2nc(/C(C#N)=C\c3cc(C)n(-c4cccc([N+](=O)[O-])c4)c3C)[nH]c2c1	-0.2	5.7	i	1.2	-0.4	.
OCC(CO)(CO)N=Cc1c(O)ccc2ccccc12	2.7	28.6*	i	0.2	-0.2	8.2
Cc1nnsc1Sc1cccc(C(F)(F)F)c1	0.6	15.6*	i	2.1	-0.4	0.8
NS(=O)(=O)c1ccc(N/N=C/c2ccc(O)c(O)c2O)c([N+](=O)[O-])c1	0.6	47.9*	i	.	.	49.6*
Cc1ccc(N(C(=O)Nc2ccccc2)C2=NCC(C)S2)cc1 (configuration not stated)	-1.1	-1.0	i	0.1	0.5	.
CC(C)CC(=O)Nc1cccc(-c2cn3ccsc3n2)c1	-0.4	0.8	i	0.6	0.9	.
Cc1ccc(S(=O)(=O)CCC(=O)c2ccc(O)cc2O)cc1	-1.6	15.8*	i	2.1	-0.3	20.7*
O=C(OCCN=C1NS(=O)(=O)c2ccccc21)c1ccncc1	2.6	5.5	i	0.2	0.1	.
CC(C)c1ccc(S(=O)(=O)c2ccc(NN)cc2)cc1	-1.2	-5.9	i	-0.3	-0.4	.
C=C1c2cccc(O)c2C(O)=C2C(=O)[C@]3(O)C(O)=C(C(N)=O)C(=O)[C@@H](N(C)C)[C@@H]3[C@@H](O)[C@H]12	-1.1	63.0*	i	0.4	-0.1	8.1
COc1ccccc1C(=O)NCC(=O)N/N=C/c1ccncc1	-0.6	16.2*	i	-1.1	-0.1	1.4
C[C@@H]1C[C@H]2[C@@H]3CCC4=CC(=O)C=C[C@]4(C)[C@@]3(F)[C@@H](O)C[C@]2(C)[C@@]1(O)C(=O)COP(=O)(O)O	-0.9	7.0	i	-0.7	-0.3	.
O=C(/C=C/c1cccc([N+](=O)[O-])c1)N(c1ccccn1)c1ccccn1	-2.5	0.7	i	.	.	.
COc1ccc(-c2cc(=O)n(CCC#N)[nH]2)cc1	-1.8	24.9*	i	-0.3	-0.4	1.7
O=C(COc1ccccc1F)Nc1ccc(S(=O)(=O)NCc2ccco2)cc1	-0.8	6.0	i	-0.7	-0.1	.
COc1ccc(-c2c3c(=O)n(C)c(=O)n(C)c3cn2Cc2ccccn2)cc1	-0.9	0.7	i	-0.5	-0.1	.
COc1ccc2nc(C)cc(SCC(=O)NNC(=O)COc3ccccc3)c2c1	0.4	15.3*	.	-1.1	0.0	9.7
SMILES	Wee1 stabilizer	p97 inhibitor	HSV augment	Redox H2O2 prof	Hsp70 activator	p97 inh conf
COc1cc2c(cc1NC(=O)CSc1nnc(Cc3cccs3)n1C)oc1ccccc12	-0.7	21.6*	i	0.8	0.0	16.5*
COc1ccc(NC(=O)C(Cl)=C(Cl)Cl)cn1	-0.4	28.2*	i	-1.2	-0.2	35.0*
CCOc1ccccc1C(=O)Nc1cc(Cl)ccc1O	4.0	17.6*	i	0.6	0.2	23.2*
FC(F)(F)c1cccnc1-n1cncn1	5.8	7.8	i	.	.	.
Cc1cc(C)n(-c2nc(NCC(C)O)c3c4c(sc3n2)CCCC4)n1 (configuration not stated)	-3.2	-1.5	i	-0.2	0.3	.
COc1ccc(C2(C(=O)Nc3ccc(C(=O)N4CCOCC4)cc3)CCOCC2)cc1	-1.6	2.2	i	1.1	-0.1	.
CCC(=O)Nc1cccc(-c2cn3ccsc3n2)c1	3.1	15.2*	i	-0.1	-0.2	10.4
CCOc1ccccc1NC(=O)c1cc(C(=O)c2cc(Br)ccc2O)coc1=N	3.4	25.2*	i	-0.2	-0.1	33.6*
COC(=O)c1sccc1NC(=S)N1CCN(c2ccc(F)cc2)CC1	4.3	1.1	i	-0.3	-0.5	.
O=c1[nH]nc(N/N=C/c2ccccc2OC(F)F)c(=O)[nH]1	-1.9	10.6	i	.	.	.
Cc1cc(=O)n(C2CCS(=O)(=O)C2)[nH]1 (configuration not stated)	-1.7	24.1*	i	0.0	-0.2	6.2
CCn1c(Cc2ccccc2)nnc1SCC(=O)Nc1ccc(OC)cc1	-0.7	4.5	i	1.7	-0.3	.
N#C/C(=C\c1ccc([N+](=O)[O-])o1)c1nc2ccccc2[nH]1	-1.6	20.9*	.	0.7	-0.4	36.1*
COc1ccc(CNc2ncnc3c2[nH]c2ccccc23)cc1	-2.3	15.8*	i	.	.	19.7*
COc1ccc(OC2OC3COC(C)(C)OC3C(O)C2NC(C)=O)cc1 (configuration not stated)	1.9	2.3	i	0.6	0.0	.
CN1CCN(C(c2cccc(C(F)(F)F)c2)c2nnnn2C(C)(C)C)CC1 (configuration not stated)	-4.0	0.5	i	1.7	-0.3	.
Oc1ccc2ccccc2c1C=NC12CN3CCN(CN(C3)C1)C2	0.2	19.9*	i	0.5	0.5	21.1*
Cc1cccc2cc(C#N)c(SCC(=O)N3CC(=O)Nc4ccccc43)nc12	-0.1	7.8	i	2.5	1.2	.
CCc1cccc(CC)c1NC(=O)C[n+]1cccc(C(N)=O)c1	1.9	0.0	i	-1.3	0.1	.
COc1ccc(Cl)cc1NC(=O)C/C(C)=N/NC(=O)Cc1ccccc1	-2.6	15.1*	i	-0.5	-0.5	5.9
Cc1cc2nnc(SC3CCCCN(C(=O)c4ccc(F)cc4)C3=O)n2c2ccccc12 (configuration not stated)	3.1	3.1	.	0.4	-0.2	.
S=C1NC2=C(CCC/C2=C\c2ccc(Cl)cc2)C(c2ccc(Cl)cc2)N1 (configuration not stated)	-1.6	18.0*	i	.	.	7.5
